Hits are enriched below; roughly 0.74% of the tested compounds scored in any of these assays.
MazEF act = activators of E. coli MazEF toxin-antitoxin RNase; FAM/BHQ RNA-DNA oligo cleavage fluorescence, 5 h; activation, % at 20 µM; hit rate 0.32% among 350,000; AID 504720; in the data active = activation above about 50%
Target sequence (P0AE70 whole entry, looked up): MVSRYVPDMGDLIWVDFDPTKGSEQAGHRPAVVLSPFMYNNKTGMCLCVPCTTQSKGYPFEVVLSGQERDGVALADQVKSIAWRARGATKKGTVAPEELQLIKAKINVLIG
Rv3671c protease = Rv3671c (M. tuberculosis) protease inhibition | P9WHR9 | inhibition, % at 5.96 µM | hit rate 0.048% among 320,000; in the data active = inhibition above about 38%;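 note: extracellular domain of Rv3671c used as enzyme; 0% = enzyme with DMSO and 100% = no enzyme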
UGM FP inh = Mtb UDP-galactopyranose mutase inhibition | AID 504406 | hit rate 0.06% among 320,000 | purified UGM, fluorescence polarization probe displacement | P9WIQ1 | inhibition, % at 10 µM; in the data active = inhibition above about 10%, passing the limit was not always enough
Target sequence (P9WIQ1 whole entry, looked up): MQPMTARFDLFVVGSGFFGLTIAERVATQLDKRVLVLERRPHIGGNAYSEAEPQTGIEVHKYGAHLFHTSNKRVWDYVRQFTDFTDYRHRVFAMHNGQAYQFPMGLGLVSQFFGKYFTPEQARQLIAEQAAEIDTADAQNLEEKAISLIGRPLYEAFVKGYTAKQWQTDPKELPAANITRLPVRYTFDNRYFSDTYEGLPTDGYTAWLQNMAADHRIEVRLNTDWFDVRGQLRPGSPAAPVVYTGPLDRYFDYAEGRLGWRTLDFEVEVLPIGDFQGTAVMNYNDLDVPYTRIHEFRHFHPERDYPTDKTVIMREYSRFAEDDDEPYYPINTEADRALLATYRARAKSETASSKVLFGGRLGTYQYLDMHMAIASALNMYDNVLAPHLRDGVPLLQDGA
FadD28 binding = inhibitors of Mycobacterium tuberculosis FadD28 bisubstrate binding; FadD28 bisubstrate probe binding, fluorescence polarization; inhibition, % at 12.5 µM; hit rate 0.22% among 360,000; AID 588549; in the data active = inhibition above about 8.5%, passing the limit was not always enough
Mtb betalactam = beta-lactam sensitization of Mtb H37Rv; M. tuberculosis H37Rv growth with meropenem, percent inhibition; AID 434955; inhibition, % at 25 µM; hit rate 0.27% among 330,000; call rule not given here;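 note: growth measured after seven days incubation then overnight dye step; 0% = bacteria only wells and 100% = bacteria with antibiotic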
BH1578 lux ind = quorum light induction in luxS cqsA deficient V. cholerae; activation, % at 18.7 µM; V. cholerae BH1578 lux reporter, luminescence, 6 h; hit rate 0.16% among 350,000; AID 588436; in the data active = activation mostly above about 9.7%, no sharp cut-off
Active calls of the source: *; i = inactive; u = inconclusive; x = no result given; + = active, no number.

SMILES	MazEF act	Rv3671c protease	UGM FP inh	FadD28 binding	Mtb betalactam	BH1578 lux ind
Cc1cc(C=C2C(=O)N(C)C(=S)N(C)C2=O)c(C)n1C1CCCC1	-36.4	2.9	-5.4	0.1	82.8	i
O=[N+]([O-])c1ccc(Cl)c(-c2ccc(/C=N/c3c(-c4ccco4)nc4ccccn34)o2)c1	95.4*	5.7	-0.5	0.5	9.0	1.5
CCOC(=O)C1=C(C)NC2=C(C(=O)C(C(=O)OCC)C(c3ccccc3OC)C2)C1c1ccccn1 (stereo not given)	1.9	-7.8	3.3	-0.7	-1.8	i
COc1ccc(S(=O)(=O)N2CCC(C(=O)Nc3cc(Cl)ccc3N3CCOCC3)CC2)cc1OC	8.0	-9.0	3.7	-0.6	-7.2	-0.4
COc1ccc(Cc2nnc(SCC(=O)N(C)CC(=O)Nc3ccc(C)cc3)o2)cc1	-3.0	-3.2	-0.6	-5.1	2.1	28.5*
Cc1nc(S/C(=C\c2ccc(OCc3ccccc3Cl)cc2)C(=O)O)n[nH]1	6.0	-3.4	-0.7	-1.5	x	i
CNc1nc(-c2ccccc2)cc(C(F)(F)F)c1C#N	400.1*	2.2	2.6	0.1	2.6	i
CC(C(=O)O)N1C(=O)/C(=C/C=C/c2ccco2)SC1=S (stereo not given)	4.7	3.1	-0.6	35.9*	-4.3	-5.3
O=C(OCCNc1ccc(C(F)(F)F)cc1[N+](=O)[O-])c1cc2ccccc2oc1=O	250.9*	-6.0	2.8	-3.3	22.3	-0.4
COc1ccc(N=c2oc3cc(O)ccc3cc2C(=O)NCC2CCCO2)c(OC)c1 (stereo not given)	84.7*	-2.2	-0.9	-1.1	u	-0.4
NS(=O)(=O)c1ccc(CCNC(=O)CSc2ccc(Cl)cc2Cl)cc1	63.0*	-2.6	5.1	-5.4	-8.7	-0.3
COc1cc(CN2C(=O)C(CCc3ccccc3)ON=C2c2cnccn2)cc(OC)c1 (stereo not given)	x	x	x	-14.8	x	0.1
O=C1N=C(N2CCOCC2)S/C1=C/c1cccs1	7.5	7.6	-1.8	-0.9	40.1	-5.6
Oc1[nH]c2ccccc2c1N=Nc1cccc(Cl)c1	362.1*	-7.5	2.3	0.8	4.0	-0.5
COc1ccc2nc(SCC(=O)NN)cc(C)c2c1	-1.8	-13.0	-1.4	-1.7	-11.4	x
CN1CCN(C(=O)c2cc([N+](=O)[O-])ccc2Cl)CC1	9.7	6.5	1.3	0.0	0.7	i
Oc1ccc(O)c(C=NNC(=S)NC2CC3CC2C2C=CCC32)c1 (stereo not given)	13.8	x	x	17.8*	x	i
Cn1c(N)c(C(=O)COC(=O)Cc2ccc(Cl)cc2)c(=O)n(C)c1=O	0.3	x	x	-3.7	x	i
N#C/C(=C\c1cccs1)c1nc2ccccc2[nH]1	21.6	-12.8	-0.3	-4.7	-3.9	-1.4
CCCCN1CC(N2CCN(Cc3ccccc3)CC2)CS1(=O)=O (stereo not given)	x	x	x	-1.0	x	x
CNc1nnc(SCC(=O)N2c3ccccc3NC(=O)CC2C)s1 (stereo not given)	2.7	-1.5	1.4	-1.3	-8.3	-0.8
O=C(Cc1ccccc1)NC1CCCCC1	x	x	x	1.2	x	-0.3
CC/C(C)=N/NS(=O)(=O)c1ccc(C)c([N+](=O)[O-])c1	121.9*	0.5	-1.4	-0.5	-2.4	-0.6
CC(=O)c1ccc(N/C=C\C(=O)c2ccc(C)cc2)cc1	-6.8	-2.6	0.6	-3.7	-2.9	-0.2
CCc1ccc(NC(=O)C2CCC(CNC(=O)[C@@H]3Cc4ccccc4CN3)CC2)cc1 (stereo not given in full)	-43.7	-9.3	0.7	-0.5	0.7	-0.8
SMILES	MazEF act	Rv3671c protease	UGM FP inh	FadD28 binding	Mtb betalactam	BH1578 lux ind
COc1ccccc1NC(=O)COC(=O)C1CCCC1	6.5	-1.8	-1.9	-2.7	5.7	i
O=C(Nc1ccccc1N1CCCC1)c1ccc(Br)o1	8.1	-0.7	1.3	0.8	13.6	i
CC(=O)c1c2c3c(cccc3n(C)c1=O)C(=O)c1ccccc1-2	19.2	-3.7	1.6	x	8.7	x
CCOc1ccc2cc(S(=O)(=O)N3CCOCC3)ccc2c1	5.9	5.9	1.9	0.1	4.4	73.8*
CCN1CCN(c2nc3c(c(=O)[nH]c(=O)n3C)n2CCCSc2ncccn2)CC1	53.8*	0.8	-0.1	0.6	-12.1	x
Cc1cc(-c2ccccc2)c2c3c(c(-c4ccccc4)n2n1)c(=O)n(C)c(=O)n3C	+	2.9	1.4	-2.8	0.0	-6.5
CC(Cc1ccc(O)cc1)NCC(O)c1ccc(O)c(O)c1 (stereo not given)	1.4	x	x	8.2*	x	-5.0
COc1ccc(C2C(C#N)=C(N)N(c3cccnc3)C3=C2C(=O)CCC3)cc1Cn1cc([N+](=O)[O-])cn1 (stereo not given)	63.8*	7.6	1.7	0.6	2.3	i
CN1CCc2c(sc3c2C(=O)NC(/C=C/c2ccco2)N3)C1 (stereo not given)	66.1*	-9.9	4.4	-1.4	-4.9	-0.7
Cc1ccc(S(=O)(=O)c2cc3c(=O)n4ccccc4nc3n(CCc3ccccc3)c2=N)cc1	71.7*	5.7	6.6	-0.1	7.5	-0.2
Cc1cccc(C2=NN(c3ccc(Br)cc3)[C@@H](C(=O)N3CCOC3=O)[C@@H]2c2ccc(F)cc2)c1	-4.3	-2.2	-2.3	0.7	22.4	i
CCN(CC(=O)Nc1ccc(C(=O)OC)cc1)C1CCCCC1	157.3*	9.7	-0.6	-1.1	-0.8	-0.2
O=C1C=CC(=O)N1c1ccc2c(c1)C(NC(=O)C(F)(F)F)c1ccccc1-2 (stereo not given)	9.7	x	x	-1.2	x	-3.8
O=C1/C(=C/C=C/c2ccco2)SC(=S)N1NS(=O)(=O)c1ccccc1	-17.4	4.7	-0.6	47.5*	1.4	-0.4
O=C1NC(=S)SC1=Cc1ccc(N(CCCl)CCCl)cc1	-913.0	x	x	13.6*	x	-1.7
CC(C)NCC(O)c1ccc(O)c(O)c1 (stereo not given)	6.3	0.5	-1.7	-2.1	-1.1	-0.8
Cc1cccc2cc(C#N)c(SCC(=O)Nc3ccccc3N3CCOCC3)nc12	-15.4	-7.6	1.4	-19.1	3.0	x
O=C(O)c1cc(N2N=C(C(F)(F)F)/C(=C/C=C/c3ccco3)C2=O)ccc1Cl	-27.0	x	x	77.2*	x	-0.7
COc1ccccc1NC(=O)C(C)Sc1nnc2ccccn12 (stereo not given)	1.2	-10.3	-4.4	x	-2.4	i
CC(=O)Nc1ccc(N/C=C/C(=O)c2ccc(Cl)cc2)cc1	56.9*	-4.8	-2.0	-0.4	-2.9	-0.8
COc1ccc(/C=C2\SC(c3ccc(C)cc3)=NC2=O)cc1OC	+	-11.0	4.9	0.2	17.7	0.3
Cc1cccc(Oc2cc([N+](=O)[O-])cc3c2C(=O)Nc2ccccc2O3)c1	4.9	-33.4	1.0	-5.6	-4.9	-0.4
Cn1c(=O)c(Nc2ccc(O)cc2)c2c3c(cccc31)C(=O)c1ccccc1-2	64.5*	33.6	2.4	-0.7	30.1	-0.2
COc1ccc2nc3cc(Cl)ccc3c(C#N)c2c1	142.2*	-5.6	3.8	-4.4	35.6	-0.4

From PubChem BioAssay
